Experimental data published in PubChem BioAssay (NCI).
Compounds without any hit were thinned out: in the full panel of roughly 79,000, 15% have a hit. Active and inactive are the calls of the source. Rule as the data show it: active = growth inhibition above about 70%; inactive = the rest.

What was measured:
[1] = NCI Yeast Anticancer Drug Screen. Data for the rad52 strain (AID 147);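 also: 0% = growth of vehicle-treated control cultures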; conditions: S. cerevisiae rad52 mutant growth inhibition, active compounds read high
Method in brief: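 Genetically altered yeast (DNA damage repair defect) treated with compound; inhibition calculated relative to vehicle.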

[2] = NCI Yeast Anticancer Drug Screen. Data for the wt1 strain (AID 149);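 also: 0% = growth of vehicle-treated wt1 cultures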; conditions: S. cerevisiae wt1 strain (SPY 50644) growth inhibition, active compounds read high
Method in brief: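 Growth inhibition read against vehicle controls after compound exposure of the wt1 yeast strain.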

[3] = NCI Yeast Anticancer Drug Screen. Data for the rad50EPP+ strain (AID 151);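 also: 0% = growth of vehicle-treated control cultures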; conditions: S. cerevisiae rad50 mutant strain, active compounds read high
Method in brief: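 Strain rad50EPP+; compound exposure; % growth inhibition vs vehicle.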

[4] = NCI Yeast Anticancer Drug Screen. Data for the rad50 strain (AID 155);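 also: 0% = growth of vehicle-only cultures of the same strain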; conditions: S. cerevisiae rad50 strain growth inhibition, active compounds read high
Method in brief: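 Readout: growth inhibition relative to vehicle-treated cultures. Compound exposure was carried out in a genetically defined yeast strain deficient in DNA damage repair.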

[5] = NCI Yeast Anticancer Drug Screen. Data for the mec2-1 strain (AID 157); conditions: S. cerevisiae mec2-1 strain, active compounds read high
Method in brief: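 Cells of the genetically defined mec2-1 yeast strain are incubated with test compound. Inhibition of growth is calculated against vehicle-treated controls.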

[6] = NCI Yeast Anticancer Drug Screen. Data for the rad14 strain (AID 159);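 also: 0% = growth of vehicle-treated control cultures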; conditions: S. cerevisiae rad14 strain growth inhibition, active compounds read high
Method in brief: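 Growth inhibition vs vehicle controls; genetically altered yeast strain (DNA damage repair defect) treated with test compounds.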

[7] = NCI Yeast Anticancer Drug Screen. Data for the sgs1 mgt1 strain (AID 161);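 also: 0% = growth of cultures given vehicle only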; conditions: S. cerevisiae sgs1 mgt1 strain, active compounds read high
Method in brief: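 Test agents were incubated with a DNA-repair-mutant yeast strain. Growth was then read and compared against vehicle-treated controls.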

[8] = NCI Yeast Anticancer Drug Screen. Data for the CLN2oe strain (AID 163);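 also: 0% = growth of vehicle-only control cultures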; conditions: S. cerevisiae CLN2oe strain, active compounds read high
Method in brief: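 Strain altered in cell-cycle control, incubated with compound; growth compared to solvent-treated controls.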

[9] = NCI Yeast Anticancer Drug Screen. Data for the cln2 rad14 strain (AID 165);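 also: 0% = growth equal to vehicle treated cultures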; conditions: S. cerevisiae cln2 rad14 strain, active compounds read high
Method in brief: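 The screen exposed genetically defined yeast (cln2 rad14) to test compounds and scored growth inhibition relative to vehicle-treated controls.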

[10] = NCI Yeast Anticancer Drug Screen. Data for the bub3 strain (AID 167); conditions: S. cerevisiae bub3 mutant strain, active compounds read high
Method in brief: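 Readout: yeast growth inhibition, expressed relative to vehicle-only wells. The test organism is a mutant strain from a panel with lesions in DNA repair or checkpoint genes.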

[11] = NCI Yeast Anticancer Drug Screen. Data for the wt2 strain (AID 169);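 also: 0% = growth of vehicle-treated yeast cultures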; conditions: S. cerevisiae wt2 strain growth inhibition, active compounds read high
Method in brief: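 Steps: yeast strain treated with compound; growth recorded; inhibition calculated relative to cultures given vehicle alone.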

[12] = NCI Yeast Anticancer Drug Screen. Data for the mlh1 strain (AID 171);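 also: 0% = growth of vehicle-treated control cultures of the same strain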; conditions: S. cerevisiae mlh1 strain growth inhibition, active compounds read high
Method in brief: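 Yeast screen: mutant strain plus compound, growth scored against vehicle control wells.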

[13] = NCI Yeast Anticancer Drug Screen. Data for the sgs1 strain (AID 173);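 also: 0% = growth of vehicle-only control cultures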; conditions: S. cerevisiae sgs1 mutant, active compounds read high
Method in brief: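 Inhibition of yeast growth served as the measure. The mutant strain was treated with each compound, and growth was normalised to cultures receiving vehicle alone.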

[14] = NCI Yeast Anticancer Drug Screen. Data for the mlh1 rad18 strain (AID 175); conditions: S. cerevisiae mlh1 rad18 strain growth inhibition, active compounds read high
Method in brief: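 Compound-treated yeast growth, normalised to vehicle controls. Strain bears defined DNA repair mutations.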

[15] = NCI Yeast Anticancer Drug Screen. Data for the rad18 strain (AID 177); conditions: S. cerevisiae rad18 mutant growth inhibition, active compounds read high
Method in brief: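 Inhibition values reflect reduced yeast growth compared with vehicle-treated controls, using a strain engineered with a DNA damage repair defect.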

[16] = at 5.0 µM (retest, dose inferred, filed as 0.5)
[17] = at 50.0 µM (retest, dose inferred, filed as 5.0)

Measured: growth inhibition

O=c1ccc(N=Nc2ccccc2)ccc1O
active: [1]; at 11.0 µM 95% | [1]; at 33.0 µM 99% | [1]; at 100.0 µM 98% | [2]; at 11.0 µM 97% | [2]; at 33.0 µM 99% | [2]; at 100.0 µM 97% | [3]; at 11.0 µM 88% | [3]; at 33.0 µM 98% | [3]; at 100.0 µM 97% | [4]; at 3.7 µM 87% | [4]; at 11.0 µM 97% | [4]; at 33.0 µM 99% | [4]; [17] 99% | [4]; at 50.0 µM 98.7% | [4]; at 100.0 µM 98% | [5]; at 11.0 µM 93% | [5]; at 33.0 µM 99% | [5]; [17] 99% | [5]; at 50.0 µM 98.7% | [5]; at 100.0 µM 98% | [6]; at 3.7 µM 91% | [6]; at 11.0 µM 98% | [6]; at 33.0 µM 99% | [6]; at 100.0 µM 99% | [7]; [17] 99% | [7]; at 50.0 µM 98.7% | [8]; at 11.0 µM 93% | [8]; at 33.0 µM 98% | [8]; at 100.0 µM 97% | [9]; [17] 98% | [9]; at 50.0 µM 98.1% | [10]; at 3.7 µM 77% | [10]; at 11.0 µM 97% | [10]; at 33.0 µM 99% | [10]; [17] 99% | [10]; at 50.0 µM 97.8% | [10]; at 100.0 µM 99% | [11]; at 3.7 µM 87% | [11]; at 11.0 µM 99% | [11]; at 33.0 µM 99% | [11]; at 100.0 µM 98% | [12]; at 3.7 µM 90% | [12]; at 11.0 µM 98% | [12]; at 33.0 µM 99% | [12]; at 100.0 µM 99% | [13]; at 11.0 µM 97% | [13]; at 33.0 µM 99% | [13]; at 100.0 µM 98% | [14]; [17] 99% | [14]; at 50.0 µM 98.8% | [15]; at 11.0 µM 97% | [15]; at 33.0 µM 99% | [15]; at 100.0 µM 98%
inactive: [1]; at 1.2 µM 0% | [1]; at 3.7 µM 42% | [2]; at 1.2 µM 16% | [2]; at 3.7 µM 56% | [3]; at 1.2 µM -8% | [3]; at 3.7 µM 11% | [4]; at 1.2 µM 18% | [4]; [16] 34% | [5]; at 1.2 µM -1% | [5]; at 3.7 µM 37% | [5]; [16] 28% | [6]; at 1.2 µM 1% | [7]; [16] 44% | [8]; at 1.2 µM -6% | [8]; at 3.7 µM 33% | [9]; [16] -3% | [10]; at 1.2 µM 10% | [10]; [16] 22% | [11]; at 1.2 µM 31% | [12]; at 1.2 µM 10% | [13]; at 1.2 µM 4% | [13]; at 3.7 µM 62% | [14]; [16] 59% | [15]; at 1.2 µM 9% | [15]; at 3.7 µM 64%

COc1cc(N(C)C)ccc1/C=C\c1ccnc2ccccc12
inactive: [1]; at 1.2 µM -5% | [1]; at 3.7 µM -7% | [1]; at 11.0 µM -6% | [1]; at 33.0 µM -5% | [1]; at 100.0 µM -10% | [2]; at 1.2 µM -5% | [2]; at 3.7 µM -7% | [2]; at 11.0 µM -7% | [2]; at 33.0 µM -9% | [2]; at 100.0 µM -7% | [3]; at 1.2 µM -2% | [3]; at 3.7 µM -2% | [3]; at 11.0 µM 10% | [3]; at 33.0 µM 16% | [3]; at 100.0 µM 12% | [4]; at 1.2 µM -5% | [4]; at 3.7 µM -7% | [4]; [16] -10% | [4]; at 11.0 µM -3% | [4]; at 33.0 µM -1% | [4]; [17] -10% | [4]; at 50.0 µM 2.3% | [4]; at 100.0 µM 1% | [5]; at 1.2 µM -4% | [5]; at 3.7 µM -7% | [5]; [16] -11% | [5]; at 11.0 µM -8% | [5]; at 33.0 µM -4% | [5]; [17] -19% | [5]; at 50.0 µM -8.75% | [5]; at 100.0 µM 0% | [6]; at 1.2 µM -5% | [6]; at 3.7 µM -4% | [6]; at 11.0 µM 0% | [6]; at 33.0 µM 6% | [6]; at 100.0 µM 37% | [7]; [16] 0% | [7]; [17] 64% | [7]; at 50.0 µM -4.05% | [8]; at 1.2 µM -11% | [8]; at 3.7 µM -13% | [8]; at 11.0 µM -18% | [8]; at 33.0 µM -15% | [8]; at 100.0 µM -9% | [9]; [16] -17% | [9]; [17] -13% | [9]; at 50.0 µM -3.5% | [10]; at 1.2 µM -5% | [10]; at 3.7 µM -11% | [10]; [16] -14% | [10]; at 11.0 µM -14% | [10]; at 33.0 µM -10% | [10]; [17] -3% | [10]; at 50.0 µM -5.95% | [10]; at 100.0 µM 4% | [11]; at 1.2 µM -4% | [11]; at 3.7 µM -7% | [11]; at 11.0 µM -4% | [11]; at 33.0 µM 16% | [11]; at 100.0 µM 31% | [12]; at 1.2 µM -1% | [12]; at 3.7 µM -6% | [12]; at 11.0 µM 3% | [12]; at 33.0 µM 22% | [12]; at 100.0 µM 38% | [13]; at 1.2 µM -4% | [13]; at 3.7 µM -5% | [13]; at 11.0 µM 10% | [13]; at 33.0 µM 36% | [13]; at 100.0 µM 45% | [15]; at 1.2 µM -4% | [15]; at 3.7 µM -2% | [15]; at 11.0 µM -1% | [15]; at 33.0 µM 9% | [15]; at 100.0 µM 14%

CN(C)Cc1cccc(CN(C)C)[c]1[Sn]([Br])([c]1ccccc1)[c]1ccccc1
inactive: [1]; at 1.2 µM 28% | [1]; at 3.7 µM 45% | [1]; at 11.0 µM 57% | [2]; at 1.2 µM 20% | [2]; at 3.7 µM 36% | [2]; at 11.0 µM 49% | [2]; at 33.0 µM 58% | [3]; at 1.2 µM 19% | [3]; at 3.7 µM 32% | [3]; at 11.0 µM 30% | [3]; at 33.0 µM 36% | [3]; at 100.0 µM 39% | [4]; at 1.2 µM 30% | [4]; at 3.7 µM 62% | [4]; [16] 44% | [4]; at 11.0 µM 69% | [5]; at 1.2 µM 2% | [5]; at 3.7 µM 22% | [5]; [16] 47% | [5]; at 11.0 µM 42% | [5]; at 33.0 µM 56% | [6]; at 1.2 µM -3% | [6]; at 3.7 µM 17% | [6]; at 11.0 µM 27% | [7]; [16] 18% | [8]; at 1.2 µM -8% | [8]; at 3.7 µM 1% | [8]; at 11.0 µM 15% | [8]; at 33.0 µM 30% | [9]; [16] 13% | [9]; [17] 66% | [10]; at 1.2 µM -7% | [10]; at 3.7 µM 6% | [10]; [16] 32% | [10]; at 11.0 µM 18% | [10]; at 33.0 µM 50% | [11]; at 1.2 µM 10% | [11]; at 3.7 µM 13% | [11]; at 11.0 µM 41%
active: [1]; at 33.0 µM 74% | [1]; at 100.0 µM 97% | [2]; at 100.0 µM 96% | [4]; at 33.0 µM 82% | [4]; [17] 94% | [4]; at 50.0 µM 81.8% | [4]; at 100.0 µM 97% | [5]; [17] 98% | [5]; at 50.0 µM 86.2% | [5]; at 100.0 µM 94% | [6]; at 33.0 µM 78% | [6]; at 100.0 µM 97% | [7]; [17] 95% | [7]; at 50.0 µM 88.8% | [8]; at 100.0 µM 91% | [9]; at 50.0 µM 86.9% | [10]; [17] 95% | [10]; at 50.0 µM 88.8% | [10]; at 100.0 µM 95% | [11]; at 33.0 µM 87% | [11]; at 100.0 µM 97%
